Sampled rows, rich in hits. Any-hit rate of the full collection: about 3.5%.
FBW7 activator – activators of human E3 ligase FBW7; hit rate 0.13% among 650,000; Q969H0; normalized activity (activation), % at 26.1 µM; AlphaScreen FBW7–phospho-cyclin E peptide binding, activator screen; in the data active means normalized activity above about 1.9%;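 further: purified mutant Fbw7 with reduced substrate affinity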
Target sequence (Q969H0 whole entry, looked up): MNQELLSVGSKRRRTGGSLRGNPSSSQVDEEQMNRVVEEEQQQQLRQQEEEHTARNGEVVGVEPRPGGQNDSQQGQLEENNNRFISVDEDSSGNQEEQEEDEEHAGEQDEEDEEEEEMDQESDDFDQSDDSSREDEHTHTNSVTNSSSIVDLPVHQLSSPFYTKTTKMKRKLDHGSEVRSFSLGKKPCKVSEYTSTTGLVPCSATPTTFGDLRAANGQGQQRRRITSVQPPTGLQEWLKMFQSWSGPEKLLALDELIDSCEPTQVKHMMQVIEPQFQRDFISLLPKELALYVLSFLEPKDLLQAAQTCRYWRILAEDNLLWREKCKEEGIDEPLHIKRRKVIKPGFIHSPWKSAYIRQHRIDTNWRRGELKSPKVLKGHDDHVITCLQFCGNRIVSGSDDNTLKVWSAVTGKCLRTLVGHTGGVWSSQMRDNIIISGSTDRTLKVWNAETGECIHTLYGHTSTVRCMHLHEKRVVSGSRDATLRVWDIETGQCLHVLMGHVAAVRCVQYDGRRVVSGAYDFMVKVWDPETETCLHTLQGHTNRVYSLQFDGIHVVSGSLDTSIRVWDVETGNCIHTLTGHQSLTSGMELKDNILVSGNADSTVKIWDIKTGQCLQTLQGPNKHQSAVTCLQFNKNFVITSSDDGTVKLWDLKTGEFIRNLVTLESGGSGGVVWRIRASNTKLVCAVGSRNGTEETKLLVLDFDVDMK
MITF primary – human MITF inhibition, primary screen; O75030; AlphaScreen MITF homodimerization, bead proximity signal; inhibition, % at 2.6 µM; hit rate 0.91% among 650,000; AID 1259374; in the data active means inhibition above about 50%;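 further: 0% = vehicle wells with protein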
GPR151 ag – activators of human GPR151 | Q8TDV0 | PathHunter beta-arrestin GPR151 cells, luminescence | activation, % at 11.2 µM | hit rate 1% among 650,000; in the data active means activation above about 4.9%;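 further: 0% = median of compound wells and 100% = cells with positive control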
TEAD-YAP block – TEAD-YAP interaction inhibition | HEK-TIYL cells, TEAD-Gal4/YAP UAS-luciferase luminescence | inhibition, % at 9.12 µM | hit rate 1.4% among 640,000 | AID 1259422; in the data active means inhibition above about 32%;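 further: 0% = median of test compound wells and 100% = reference inhibitor wells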
GPR151 confirm – confirmation of human GPR151 activators. activation, % at 11.2 µM. GPR151 PathHunter beta-arrestin cells, luminescence, 90 min; % of EA-reagent control over plate median. shares compounds with GPR151 ag. 6,700 tested, under 10 active. AID 1508609;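 active means mean percent activation across replicates above the confirmation screen cutoff of 4.91%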
GPR119 ag – activates human GPR119 in a GPR151 counter-screen. shares compounds with GPR151 ag. GPR119 PathHunter beta-arrestin cells, luminescence, 90 min; 0 = compound-well median, 100 = enzyme-acceptor control. activation, % at 11.2 µM. hit rate 0.3% among 6,700. AID 1508611;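 active means mean percent activation in the counterscreen above 29.09%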;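 further: counterscreen on off-target GPR119 to flag nonselective hits from the GPR151 activator screen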
* marks the source's active call; other numbers are inactive results; . = not tested or not shown; ! = not confirmed by another sample.

SMILES | FBW7 activator | MITF primary | GPR151 ag | TEAD-YAP block | GPR151 confirm | GPR119 ag
CC(=O)N1CCc2cc(Br)cc(S(=O)(=O)N3CCC(O)(c4cccc(C(F)(F)F)c4)CC3)c21 | 0.3 | -2.5 | 4.9* | 2.1 | -0.6 | 11.3
CCOC(=O)C1=CN(C)C=C(C(=O)OCC)C1c1ccc(OC)c(OCc2ccccc2)c1 | 1.0 | -1.2 | 7.2* | -4.2 | 0.0 | -0.3
CC(C)NC(=O)C1CC(=O)N(c2ccc(Cl)cc2)C1 (stereo not drawn) | -0.2 | 3.0 | 5.8* | -3.9 | 0.2 | 0.8
COC(=O)c1ccccc1NC(=O)c1cn(-c2ccc(F)cc2F)c(=O)c2ccccc12 | 0.0 | 2.5 | -0.2 | 3.9 | . | .
Cc1ccc(C)c(NC(=O)CN2CCC(c3nc4ccccc4[nH]3)CC2)c1 | 0.0 | -7.2 | 6.0* | -11.6 | 0.9 | 3.4
O=C(Nc1ccccc1N1CCCC1)c1ccccc1[N+](=O)[O-] | 0.3 | 2.9 | 5.8* | -1.3 | 0.7 | 5.6
O=C1NC2(CCN(C(=O)Cc3ccc(-c4ccccc4)cc3)CC2)Nc2ccccc21 | 0.1 | 3.7 | 1.0 | 13.4 | . | .
Cc1ccc(S(=O)(=O)Nc2ccccc2C(=O)NCc2ccco2)cc1[N+](=O)[O-] | -0.1 | -1.9 | 11.4* | 5.5 | -0.5 | -9.3
COc1cc(C(=O)Nc2ccc(C)cc2C)c([N+](=O)[O-])cc1OC | -0.1 | 0.1 | 0.1 | 2.1 | . | .
CCCCCCCn1c(CN2CCOCC2)nc2c1c(=O)[nH]c(=O)n2C | 0.0 | 7.4 | -1.1 | -3.4 | . | .
CSc1ccc(/C=C2/C(=O)ON=C2c2ccccc2)cc1 | 0.1 | 37.9 | 0.9 | -6.5 | . | .
O=C(CCCN1C(=O)c2ccccc2C1=O)Oc1ccc(Br)cc1 | 0.0 | 9.3 | 0.3 | 3.1 | . | .
COc1ccccc1Cc1noc(-c2ccc(C)cc2)n1 | 0.4 | -14.5 | 0.7 | -54.4 | . | .
Cc1cc(OCC(=O)NCc2cccnc2)ccc1[N+](=O)[O-] | 0.0 | 2.2 | 5.2* | -7.2 | -0.8 | 2.2
O=C(NCc1ccc2c(c1)OCO2)C1CC2CCCN2C12C(=O)Nc1ccccc12 (stereo not drawn) | -0.1 | -7.6 | 5.1* | 3.5 | 0.4 | 2.9
Cc1cccc(N2CCN(C(=O)c3ccc4c(c3)NC(=O)c3ccccc3N4)CC2C)c1 (stereo not drawn) | -0.1 | 1.1 | 1.8 | -4.0 | . | .
CC1CCCN(S(=O)(=O)c2ccc([N+](=O)[O-])cc2)C1 (stereo not drawn) | -0.3 | 4.0 | 5.7* | -3.9 | 1.2 | 1.6
Cc1ccc(C)c(OCC(=O)NCCCN(C)C)c1 | 0.0 | 9.7 | 9.1* | 8.5 | -0.7 | -11.9
CCOc1ccc(-n2nc(C(=O)NCc3ccccn3)c3ccccc3c2=O)cc1 | 0.7 | 4.6 | -0.9 | 7.9 | . | .
CCOc1ccc(-c2cn3c4ccccc4n(CCN(CC)CC)c3n2)cc1 | 1.3 | 16.3 | -0.3 | -10.1 | . | .
CCOc1ccc(Nc2nc(Cl)nc(Nc3ccc(OCC)cc3)n2)cc1 | 0.2 | 4.3 | -0.6 | -8.2 | . | .
CCNC(=O)c1ccc(-c2ccccc2)cc1 | -0.1 | 1.1 | -1.3 | -32.9 | . | .
O=C(CCCCC(=O)Nc1ccc2c(c1)OCCO2)Nc1ccc2c(c1)OCCO2 | -0.1 | 2.2 | 5.1* | 8.9 | -0.2 | -3.0
CC(C)CCNC(=O)c1cc([N+](=O)[O-])ccc1Cl | -0.1 | 5.9 | -0.2 | 27.2 | . | .
CCOc1ccc(Nc2nc(-c3ccccn3)cs2)cc1 | -1.8 | 9.5 | -3.9 | 15.7 | . | .
SMILES | FBW7 activator | MITF primary | GPR151 ag | TEAD-YAP block | GPR151 confirm | GPR119 ag
C=CCN1C(=O)c2oc3ccccc3c(=O)c2C1c1ccccc1 (stereo not drawn) | 0.1 | -8.5 | 6.4* | -7.9 | -0.5 | -1.7
Cc1ccc(N2C(=O)CC(Sc3nc4c(cc3C#N)CC(c3ccccc3)CC4)C2=O)cc1 (stereo not drawn) | 0.0 | -4.9 | 0.2 | 4.0 | . | .
Cc1oc(-c2ccccc2)nc1C(=O)O | 0.1 | -5.6 | 5.0* | 1.6 | 1.0 | -2.5
COc1ccc(C(=O)OCC(=O)c2cc(C)n(CC(F)(F)F)c2C)cc1[N+](=O)[O-] | 0.0 | -6.2 | 0.5 | 8.8 | . | .
CCN(CC)CCCNC(=O)c1ccc2c(Cl)c3c(nc2c1)CCC3 | -0.3 | -9.8 | -0.1 | 2.6 | . | .
COc1cc(Nc2nc(NCCCN3CCCC3=O)c3ncn(C(C)C)c3n2)cc(OC)c1OC | -0.1 | -2.9 | 13.0* | 6.7 | 1.3 | 0.5
Cc1cccc(NC(=O)c2cc3c(=O)n4cccc(C)c4nc3n2C)c1 | -0.1 | -6.7 | -1.1 | -12.2 | . | .
CC(=O)N1CCN(Cc2ccccc2Br)CC1 | -0.2 | 7.5 | 7.9* | -2.9 | 0.6 | 1.3
CCc1cccc(NC(=O)c2sccc2S(=O)(=O)N(C)c2ccc(C)cc2)c1 | -0.4 | -2.3 | 6.0* | -4.6 | 0.2 | -6.5
CCN(CCCNC(=O)c1cc(-c2ccccn2)nc2ccccc12)c1cccc(C)c1 | -0.2 | -1.8 | 8.0* | -2.1 | 0.3 | 2.9
CNS(=O)(=O)c1cccc(C(=O)OCC(=O)c2cc3ccccc3o2)c1 | 0.1 | -9.0 | 0.7 | -4.7 | . | .
CC(C)(Sc1cc(C(C)(C)C)c(O)c(C(C)(C)C)c1)Sc1cc(C(C)(C)C)c(O)c(C(C)(C)C)c1 | -0.1 | 2.0 | 11.4*! | -2.5 | -0.5 | 4.3
CCOc1ccccc1NC(=O)c1c(N)sc2c1CCCC2 | -0.1 | -22.4 | 0.0 | 14.7 | . | .
CCCCOC(=O)COc1ccc2c(CCC)cc(=O)oc2c1 | 0.1 | -8.1 | 0.5 | 8.3 | . | .
CC(=O)NC1(c2ccccc2)CCN(C(C)=O)CC1 | -0.1 | 0.1 | 0.7 | -4.9 | . | .
O=C(N/N=C/c1cccc(O)c1)c1cccnc1 | -0.1 | 5.7 | 5.8* | -1.2 | -0.6 | -11.2
Clc1ccc(C(Cn2ccnc2)OCc2c(Cl)cccc2Cl)c(Cl)c1 (stereo not drawn) | 0.0 | -7.1 | 10.2* | . | 1.6 | -4.7
O=C(Nc1ccc(Oc2ccccc2)cc1)Nc1cccc([N+](=O)[O-])c1 | 0.6 | 22.7 | 7.0* | -7.5 | -0.3 | 1.2
CCOC(=O)CNc1c(-c2ccc(OC)c(O)c2)nc2ccc(C)cn12 | -0.1 | 10.2 | 5.5* | -34.4 | -0.4 | 0.8
CC(=O)NCCNC(=O)c1ccc(Br)s1 | 0.0 | -1.9 | 6.0* | -5.7 | -0.8 | -3.6
COC(=O)c1ccccc1NC(=O)CN(c1ccc(OC)cc1OC)S(C)(=O)=O | -0.1 | -1.3 | 9.5* | 11.9 | -0.6 | 0.3
CCOC(=O)c1ccc(NC(=O)/C(=C\c2ccc([N+](=O)[O-])cc2)NC(=O)c2ccco2)cc1 | -0.3 | 1.9 | 6.2* | 2.0 | 0.5 | 5.5
Cc1ccc(CN2CCN(C/C(Cl)=C/c3ccccc3)CC2CCO)o1 (stereo not drawn) | 0.2 | 8.3 | 5.4* | 7.0 | 0.0 | -0.8
CC(C)c1ccc(-c2c(NC3CCN(Cc4ccccc4)CC3)c(=O)c2=O)cc1 | -0.2 | -1.4 | -1.1 | -6.4 | . | .
CC(C)[C@H](NC(N)=O)C(=O)Nc1ccc(I)cc1 | -0.1 | 6.3 | 5.9* | 1.1 | 1.7 | 11.9

Screens from PubChem BioAssay.
